# Screening data (PubChem BioAssay)
# KDM5B inh: KDM5B demethylase inhibition | Q9UGL1 | KDM5B demethylase, FDH-coupled NADH fluorescence (FDH is formaldehyde dehydrogenase) | Potency, µM (series often up to 57.7 µM), usual class: inhibitors | 2.6% of 220,000 active | AID 1347165; also: potency is read from the fitted curve at half-maximal effect; 0% is about no effect; nearly all actives have a fitted effect of over 70% in size
#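 Coupled FDH/NAD⁺ fluorescence readout. KDM5BΔAP 200 nM final; compound titration, 10 min RT preincubation; substrate mix 12.5 µM H3K4me3, 25 µM 2-OG, 50 µM Fe(II), 100 µM ascorbate, 0.25 mM NAD⁺, 0.25 U/mL FDH; ΔRFU over 30 min.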
# SNCA expr inhib: reduces expression of the alpha-synuclein gene; HEK-293 SNCA-luciferase knock-in, luminescence, 24 h; Potency, µM (highest dose often 57.2 µM), without a hit: at the top dose activity change, negative = inhibition, most hits filed as inhibitors; 0.17% of 140,000 active;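 also: potency is read from the fitted curve at half-maximal effect; plate controls were DMSO cells for no effect and cell-free wells for full effect; nearly all actives have a fitted effect of over 45% in size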
# IP6K1 inh: inhibitors of human IP6K1; activity change, % (series mostly up to about 58 µM); IP6K1 kinase, ADP-Glo luminescence, 2 h; active compounds read low; Q92551; 0.81% of 140,000 active; in the data active = activity change below about -25%; also: % is scaled to controls: 0 for no effect and ±100 for the full control effect
# Target sequence (Q92551 whole entry, looked up): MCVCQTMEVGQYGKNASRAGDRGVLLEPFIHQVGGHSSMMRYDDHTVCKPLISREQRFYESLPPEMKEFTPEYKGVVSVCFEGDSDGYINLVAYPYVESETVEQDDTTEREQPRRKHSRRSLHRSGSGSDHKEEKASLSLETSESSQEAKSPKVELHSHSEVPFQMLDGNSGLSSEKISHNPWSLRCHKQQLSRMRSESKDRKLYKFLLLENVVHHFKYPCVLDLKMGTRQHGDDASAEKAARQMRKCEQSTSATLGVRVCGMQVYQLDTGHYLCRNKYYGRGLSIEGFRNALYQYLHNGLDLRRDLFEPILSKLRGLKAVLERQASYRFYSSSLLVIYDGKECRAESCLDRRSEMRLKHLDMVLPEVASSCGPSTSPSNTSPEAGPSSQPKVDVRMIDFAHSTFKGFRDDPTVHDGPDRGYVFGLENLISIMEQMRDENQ
#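 ADP-Glo luminescence measures ADP made by human IP6K1 during a 2 h RT reaction with ATP/IP6 (mix at 1.3 mM/130 uM); top library doses 57.5 and 19.1 uM final.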
# HEK293 viab: counter-screen for SNCA expression inhibitors: cell viability | HEK-293-SNCA-luc viability, GF-AFC fluorescence, 24 h | Potency, µM (series often up to 57.1 µM), for inactives: top-dose activity change, negative = cytotoxicity, usual class: cytotoxic | 0.12% of 150,000 active | AID 1671193;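 also: potency is read from the fitted curve at half-maximal effect; 0% = DMSO-treated cells and -100% = medium-only wells without cells; nearly all actives have a fitted effect of over 30% in size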
#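 Cytotoxicity counterscreen: after 24 h compound treatment of genome-edited SNCA-luciferase HEK-293 cells, live-cell protease substrate GF-AFC read by fluorescence after 30 min; activity scaled between DMSO (0%) and medium-only (-100%), curves Hill-fitted.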
# * hit, by the source's call; i = inactive; ? = inconclusive; nt = no result given; ! = not confirmed by another sample; [ ] = remark or other dose. The list is not random: actives were taken first. Their share in the collection is about 2.9%. Unless noted, calls follow the shape of the dose curve; as a rule, active = well fitted curve in the direction sought with a large enough effect; inconclusive = small, poorly fitted or top-dose-only effect, or another doubt; inactive = no such curve, though single readings can be large; an effect the other way counts as inactive or inconclusive.
SMILES,KDM5B inh,SNCA expr inhib,IP6K1 inh,HEK293 viab
Cc1cccc(-n2nc(COc3ccccc3)nc2CN2CCOC2=O)n1,i,-25%,8,1%
Cc1ccc2c(C(=O)NCc3cc(F)cc(F)c3)cc(NC(=O)C(C)C)cc2n1,22µM*,-6%,18,2%
COc1cccc2nc(-c3cccs3)nc(NN3C(=O)C=C(C)C3=O)c12,nt,?,-19,30µM*!
COc1ccc(C(=O)NC2CCN(c3cc(-c4cccs4)[nH]n3)C2)c(C)c1 (centres undefined),14µM*,11%,-3,?
CC(=O)NC1(C)CCN(Cc2cnc(-c3ccccc3OCc3ccccc3)s2)CC1,40µM*,0%[87.6 µM],-9,-9%[87.6 µM]
COc1cccc([S+](=O)([O-])NC[C@@H]2CC[C@H]3C[C@@H]2C3(C)C)c1,i,7.1µM*,2,?
CC(=O)N[C@@H]1CCC[C@@H](C(=O)NC2CCOCC2)CC(=O)N(C)C1,i,6%[87.6 µM],-1,13%[87.6 µM]
COc1ccc(-c2nc(C3CC3)nc3c2CN(C(=O)c2ccc(C(F)(F)F)cc2)CC3)cc1,?,?,-11,10µM*
Cc1ccccc1OCC(=O)N1CCC(c2nc3ccccc3o2)CC1,i,nt,nt,nt
COc1ccc(OCC2(C)COc3ccc(C(=O)NCCc4ccccc4)cc3N2)cc1 (centres undefined),32µM*,-26%[87.6 µM],4,-4%[87.6 µM]
CN1CCN(c2ccc(-c3cccc(N)c3)nn2)CC1,i,22µM*,-10,-5%
CC1(COc2cccnc2)COc2ccc(C(=O)NCC3CCOCC3)cc2N1 (centres undefined),35µM*,-8%[87.6 µM],1,8%[87.6 µM]
CN1C[C@H](C(=O)Nc2cccc(Cl)c2)C[C@H]1c1cccc(C(F)(F)F)c1,?,?,13,-29%[87.6 µM]
O=C1CCCCN1CCNc1ccc(-c2nc(-c3ccccc3F)no2)cn1,32µM*,-12%,10,?
O=C(c1ccoc1)N1CCC2(CCCCO2)CC1,i,14%,8,-10%
COc1cccc(CN[C@H]2[C@H](O)[C@H](O)C[C@@H]2c2ccc(N3CCOCC3)nc2)c1,35µM*,-15%[87.6 µM],0,-3%[87.6 µM]
CN1C(=O)c2cccn2CC1CN (centres undefined),i,35%,-2,-5%
O=C(O)c1ccc(/C=C/C(=O)c2ccccc2C(=O)O)cc1,i,nt,nt,nt
COc1cccc(Nc2ncc3c(n2)C(C)(C(=O)NCc2ccc4c(c2)OCO4)CC3)c1 (centres undefined),?,?,-9,?
CCOc1cccc(CN(C)Cc2cn[nH]c2-c2ccc(F)cc2)c1O,?,-5%,0,-1%
Cc1ccc(N2CC(c3noc(-c4cccc(N(C)C)c4)n3)CC2=O)cc1 (centres undefined),35µM*,3%,15,?
CNC(=O)c1ccc(N(Cc2ccc(C)cc2)S(C)(=O)=O)cc1,i,nt,nt,nt
CCC(=O)Nc1cc(C(=O)NCC(C)C)c2ccc(C)nc2c1,22µM*,1%,9,2%
O=C(NCc1cccnc1)c1nc(-c2ccccc2)c2ccccn12,i,3%[87.6 µM],8,3%[87.6 µM]
Cc1ccc(NC(=O)N2CCc3c(C(=O)NCc4ccco4)cccc32)cc1,i,-90%,-1,8%
SMILES,KDM5B inh,SNCA expr inhib,IP6K1 inh,HEK293 viab
Cc1oc2ccn(Cc3ccccc3F)c(=O)c2c1C(=O)NC1CCCCC1,?,-28%,6,0%
Cc1ccc(NC(=O)Nc2ccccc2)c(=O)n1CC(=O)N1CCN(c2ccccc2)CC1,28µM*,6%,-6,10%
CCN(CC)c1ccc(NC(=O)c2cc(S(N)(=O)=O)ccc2C)cc1,i,nt,nt,nt
O=C(NC1CC1)c1c[nH]c2cccnc12,?,41%[87.6 µM],-4,?
CN(C)[C@@H]1[C@@H](NC(=O)CCc2nc3ccccc3[nH]c2=O)[C@H]2CCO[C@H]21,28µM*,5%,7,3%
COc1ccc(OC)c(NC(=O)Cn2c(-c3ccc(Cl)cc3)nc(C)c(CCO)c2=O)c1,25µM*,28%,-4,-3%
O=C(NCCc1ccc(Cl)cc1)c1ccc2nnc(-c3ccc(F)cc3)n2c1,nt,-2%,6,4%
COc1ccccc1C(=O)N1CCCn2nc(C)c(-c3ccccc3C(C)C)c21,i,-3%[87.6 µM],24,-9%[87.6 µM]
CNC(=O)c1cccc(-c2cnc3[nH]cc(CC(=O)Nc4cccc(F)c4)c3c2)c1,i,-22%[87.6 µM],-8,-20%[87.6 µM]
Nc1ccc2c(N3CCCCC3)ncnc2c1,?,4%,5,-7%
COc1ccc2cc(C(=O)N3CCC4(CC3)CC(C(=O)N3CCOCC3)N(C)C4)[nH]c2c1 (centres undefined),25µM*,8%,-6,-1%
Cc1cccc(OCC(=O)N2CC3CC(C2)[C@H]2CCCC(=O)N2C3)c1 (some centres undefined),i,9%,23,8%
Cc1ccc(NC(=O)c2cc3n(n2)CC(c2ccc4c(c2)OCO4)OC3)cc1Cl (centres undefined),28µM*,1%,-7,4%
Cc1nc2ncccn2c1C(=O)N1C[C@H]2C(=O)NC[C@@]2(C(=O)O)C1,28µM*,7%,-1,3%
Cn1nc(C2CCNCC2)c2c(C(=O)NC3CC3)cc(C3CC3)nc21,89µM*,?,4,-7%
COc1ccc(-c2ccnc(N[C@H]3CO[C@H]4[C@@H]3OC[C@H]4OC(=O)Nc3ccc(C(C)(C)C)cc3)n2)cc1,25µM*,-11%,0,-11%
Cc1ccc(NC(=O)O[C@@H]2CO[C@H]3[C@@H]2OC[C@@H]3Nc2nccc(-c3ccccc3)n2)cc1,28µM*,152%[87.6 µM],4,-3%[87.6 µM]
COc1ccc(-c2cc3nc4c(c(=O)n3[nH]2)CN(C(=O)Cc2ccccc2)CC4)cc1,28µM*,-22%,6,11%
COCc1nnc2n1CCC(NC(=O)c1ccn(C)n1)CC2 (centres undefined),i,3%,5,-1%
CCCNC(=O)N1CC[C@@H](CC(=O)O)[C@@H](CC2=NCCc3cc(OC)ccc32)C1,?,-15%[87.6 µM],18,3%[87.6 µM]
Cc1ccc(CSCC(=O)NCc2ccc3c(c2)OCO3)cc1,i,nt,nt,nt
CCOC(=O)/C(=C/C=C(\C1=CCCCC1)N(CC)CC)C(C)=O,i,nt,nt,nt
CC(=O)N1CCN(C(=O)c2cc3ccccc3[nH]c2=O)CC(O)C1 (centres undefined),28µM*,-15%,-11,-3%
CCCN(C)C(=O)c1ccc(-c2nnc3ccc(NC(=O)C4CCC4)cn23)cc1,22µM*,-9%,6,-8%
C/C(=N/Nc1ccc(S(N)(=O)=O)cc1[N+](=O)[O-])c1cc2ccccc2o1,i,nt,nt,nt
COc1ccc(CN(C)Cc2ccco2)cc1F,i,nt,nt,nt
CCCNc1cc(N2CCC(CCC(=O)O)CC2)ncn1,i,1.1µM*,2,2%
O=C1NCc2ccccc2CC12CCCN2Cc1ccnc2ccccc12 (centres undefined),50µM*,?,-9,8%
O=C(Nc1cc2ccc(O)cc2oc1=O)c1ccc(F)cc1,i,2µM*,-13,0%
CN1C(=O)COc2ccc(C(=O)N3CC(C)(C)[C@@](C)(O)C3)cc21,32µM*,-11%,0,0%
